# Compound activity as filed in PubChem BioAssay.
# Hits are enriched below; roughly 2.9% of the tested compounds scored in any of these assays.
# Exocytosis inh: lytic granule exocytosis inhibition. TALL-104 LAMP-1 surface exposure, flow cytometry; cells stimulated with thapsigargin and PMA. inhibition, % at 10 µM. 360,000 compounds, 0.66% hits. AID 651702;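 active = inhibition above about 55%, limit read from the data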
# B2AR ag: agonists of human beta-2 adrenergic receptor inducing internalization. AID 504454. 340,000 compounds, 0.43% hits. Am2.2-beta2AR cells, FAP receptor internalization, flow cytometry. response, % (concentration not given with the values);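 active = response above a set limit, near 3 SD of response in nonfluorescent compounds, cut at about 42% in these data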
# PP1 counter: counter-screen for PP5 inhibitors: inhibitors of human PP1-alpha; purified PP1alpha, OMFP fluorescence; 320,000 compounds, 0.9% hits; P62136; inhibition, % at 6.7 µM;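 active = inhibition above the mean inhibition of all tested compounds plus 3 SD, computed separately for each screening campaign, cut at about 15% in these data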
# GRK2 inh: human GRK2 inhibition via aptamer displacement | bead flow cytometry, FAM-aptamer displacement from GRK2 | AID 488847 | 330,000 compounds, 0.59% hits | P25098 | inhibition of aptamer binding, % at 10 µM;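 active = inhibition of aptamer binding above 40%, roughly 3 SD of noise, on plates passing a quality check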;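 note: median bead fluorescence of bound FAM aptamer so fluorescent compounds give negative values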
# Target sequence (P25098 whole entry, looked up): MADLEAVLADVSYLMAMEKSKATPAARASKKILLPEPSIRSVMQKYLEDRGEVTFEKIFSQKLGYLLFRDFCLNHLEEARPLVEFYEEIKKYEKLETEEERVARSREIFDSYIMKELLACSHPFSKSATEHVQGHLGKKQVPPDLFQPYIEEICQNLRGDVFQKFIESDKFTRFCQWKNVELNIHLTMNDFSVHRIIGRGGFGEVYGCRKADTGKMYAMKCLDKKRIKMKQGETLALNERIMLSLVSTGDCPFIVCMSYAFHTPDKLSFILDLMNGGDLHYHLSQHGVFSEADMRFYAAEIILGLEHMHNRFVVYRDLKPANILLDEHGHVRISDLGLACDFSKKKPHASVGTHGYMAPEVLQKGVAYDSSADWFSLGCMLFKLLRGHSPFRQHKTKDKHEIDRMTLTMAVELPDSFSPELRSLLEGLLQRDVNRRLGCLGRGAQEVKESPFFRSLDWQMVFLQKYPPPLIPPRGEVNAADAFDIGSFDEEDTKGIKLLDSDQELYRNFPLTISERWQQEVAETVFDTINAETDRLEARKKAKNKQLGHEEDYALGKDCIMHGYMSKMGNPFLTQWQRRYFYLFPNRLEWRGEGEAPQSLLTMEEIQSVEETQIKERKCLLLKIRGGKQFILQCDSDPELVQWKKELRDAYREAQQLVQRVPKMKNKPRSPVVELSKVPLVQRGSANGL
# NadD block: blocks S. aureus nicotinate mononucleotide adenylyltransferase. purified NadD enzyme, colorimetric absorbance read-out. inhibition, % at 20 µM. 360,000 compounds, 0.78% hits; in the data active = inhibition above about 26%
# NadD conf: confirmation of Staphylococcus aureus NadD inhibitors. purified S. aureus NadD, colorimetric enzyme assay. inhibition, % at 20 µM. 2,000 compounds, 13% hits. shares compounds with NadD block; in the data active = inhibition mostly above about 42%, no sharp cut-off; inactive = mostly below about 42%
# Active calls of the source: *; . = not tested or not shown.
SMILES,Exocytosis inh,B2AR ag,PP1 counter,GRK2 inh,NadD block,NadD conf
Cc1ccc2[nH]c(=O)c(CN(CCc3ccccc3)C(c3nnnn3Cc3ccco3)C(C)C)cc2c1 (centres undefined),18.0,23.9,12.3,7.0,53.9*,56.5*
O=c1[nH]c(C2CCN(S(=O)(=O)/C=C/c3ccccc3)CC2)nc2c1nnn2Cc1ccc(F)cc1,-6.5,-7.5,16.6*,5.0,35.1*,35.4
Nc1nonc1-n1nnc(C(=O)N/N=C/c2ccc(OCc3ccccc3)cc2)c1CNc1ccccc1,1.4,-5.5,-0.4,1.0,39.2*,0.6
CC(=O)c1nnn(-c2nc(N)nc(N(c3ccccc3)c3ccccc3)n2)c1C,-4.3,-9.6,1.6,2.0,5.2,.
COc1cccc(-c2c(C(=O)N/N=C(\C)c3ccc(Cl)s3)nnn2-c2nonc2N)c1,9.0,5.2,3.8,4.0,32.3*,14.6
O=C(c1ccc(-c2nnc(Nc3cccc(Cl)c3)c3ccccc23)cc1)N1C[C@H]2C[C@H](C1)c1cccc(=O)n1C2,-1.6,74.4*,0.9,3.0,28.0*,-2.9
O=C(c1cc[n+]([O-])cc1)N1CCCC(N2CCN(c3cccc(C(F)(F)F)c3)CC2)C1 (centres undefined),-2.6,-0.6,1.5,1.0,4.1,.
Cc1ccc(C(=O)C2CC2)cc1C,-0.2,-0.2,.,.,0.6,.
NS(=O)(=O)c1cnccc1NCCc1ccccc1,5.5,-5.3,-2.5,2.0,-8.8,.
COc1cccc(C(=O)NCCn2ccc3ccccc32)c1,-0.9,10.5,3.5,2.0,-4.0,.
Cc1cc2nc(-c3ccc(F)cc3)c(Cc3cccc(Cl)c3)n2c(C)c1Br,-3.7,.,.,.,69.4*,29.0
CC(C)=CCC/C(C)=C/CNC(=O)C[C@H]1C[C@H](C(=O)N2CCCCC2)[C@@]2(CCc3ccccc3)c3[nH]c4cc(-c5ccco5)ccc4c3CCN2C1=O,0.5,2.5,.,0.0,44.5*,10.7
Cn1c(SCC(=O)Nc2ccccc2F)nnc1-c1cc2ccccc2o1,-2.9,-8.0,0.4,0.0,3.1,.
O=C(Nc1nc2cc(Cl)ccc2s1)C1CCCN(S(=O)(=O)c2cccc3cccnc23)C1 (centres undefined),-3.3,-7.9,1.4,4.0,36.3*,10.6
O=C(COC(=O)COc1ccccc1)NC1CCCc2ccccc21 (centres undefined),-1.2,7.5,-2.9,0.0,-2.1,.
Cn1nnnc1SCC(=O)Nc1nn(-c2ccccc2)nc1C(N)=O,-2.3,-11.2,-2.1,0.0,-4.1,.
Cc1ccc(C)c(NC(=O)COC(=O)c2ccc(S(=O)(=O)N3CCCCC3)cc2)c1,6.5,1.3,0.7,0.0,31.0*,-0.5
O=C(Nc1ccc2nc(-c3ccco3)c(-c3ccco3)nc2c1)N1CCN(c2ccccn2)CC1,-6.0,15.6,1.6,8.0,48.8*,49.0*
CCOc1ccc(S(=O)(=O)NCc2ccc(F)cc2)c2cccnc12,-0.2,-20.3,0.5,10.0,-2.5,.
COc1ccccc1C1=NN(C(=O)c2ccccc2)C(c2ccc(Br)cc2)C1 (centres undefined),20.3,-0.2,-2.1,0.0,-0.8,.
Cc1ccccc1C(=O)NCCNc1ccc([N+](=O)[O-])cc1,-1.4,-4.8,-1.0,0.0,-2.8,.
CC1(C(=O)Nc2ccc(Cl)c(Cl)c2)CCN1C(=O)Cc1cccc2ccccc12 (centres undefined),4.6,.,.,.,0.4,.
Cc1ccc(NC(=O)CN(C)Cc2nc3c(Br)cc(Br)cc3c(=O)[nH]2)cc1,1.6,-7.3,3.3,0.0,28.7*,-1.1
O=C(Nc1ccccc1Cl)C1CCCN(S(=O)(=O)c2cccc3cccnc23)C1 (centres undefined),1.6,11.2,1.2,3.0,0.0,.
COc1ccccc1-c1ccc2c(c1)C(C)(Cc1cccc(C#N)c1)C(=O)N2 (centres undefined),-4.4,.,.,.,-5.7,.
SMILES,Exocytosis inh,B2AR ag,PP1 counter,GRK2 inh,NadD block,NadD conf
CC(NC(=O)c1c(N)[nH]c(C(=O)c2ccccc2)c1-c1ccccc1Br)c1cccc2ccccc12 (centres undefined),11.9,.,.,.,35.5*,36.8
CCOC(=O)c1cc2cc([N+](=O)[O-])ccc2oc1=O,0.5,-7.7,-1.7,5.0,-8.2,.
CC1(C)Cc2c(ccc3ccccc23)/C(=C/C(=O)N2CCCCC2)N1,12.8,-6.2,-0.1,3.0,-0.8,.
Cc1cccc(N2CC(C(=O)Nc3nnc(SCC(=O)Nc4nccs4)s3)CC2=O)c1 (centres undefined),-1.5,-2.0,-1.4,2.0,62.3*,6.7
CCC(=O)N[C@@H]1C=C[C@@H](CC(=O)NCc2ccccc2F)O[C@@H]1CO,2.3,.,.,.,.,.
CCOC(=O)c1c(-c2ccccc2)oc2ccc(O)c(CN(C)C)c12,12.0,25.3,0.6,0.0,-3.9,.
Cc1ccc2nc3c(cc2c1)CN(Cc1ccco1)C(=NCC1CCCO1)S3 (centres undefined),-0.9,9.6,2.3,0.0,45.2*,9.8
CCOc1ccc(-c2c(C)n([O-])c3c([n+]2=O)CCCCC3)cc1,-1.8,-6.2,2.6,0.0,-3.0,.
Cc1ccc(-n2c(=O)c3cc4c(=O)n(-c5ccc(C)c(C)c5)c(=O)c4c(C(=O)c4ccc(C(=O)O)cc4)c3c2=O)cc1C,-0.7,7.7,-2.0,0.0,33.9*,11.4
CCOC(=O)C1=C(C)N=c2s/c(=C/c3cccc([N+](=O)[O-])c3O)c(=O)n2C1c1ccc(OC)cc1OC (centres undefined),-4.4,18.9,3.4,3.0,35.6*,8.6
O=C(CCCOc1ccccc1)Nc1cccc(S(=O)(=O)N2CCCCC2)c1,-3.3,-1.2,3.4,2.0,-6.2,.
O=c1cc(/N=C/c2coc3c(ccc4ccccc43)c2=O)[nH]c(=S)[nH]1,5.6,2.2,5.2,2.0,64.7*,1.8
Cn1c(=O)c2c(ncn2CC(=O)OCC(=O)Nc2ccc(F)cc2F)n(C)c1=O,-1.6,-0.1,-2.7,0.0,3.5,.
COc1cc(/C=c2\sc3n(c2=O)C(c2ccccc2)C(c2ccccc2)=NN=3)ccc1O (centres undefined),1.1,7.4,-2.9,0.0,28.6*,50.9*
